Screening data: PubChem, National Center for Advancing Translational Sciences (NCATS)
In the library only some 19% were active in any assay of this set; here they are far more common.
DT40 TDP1 no CPT – qHTS for Inhibitors of human tyrosyl-DNA phosphodiesterase 1 (TDP1): qHTS in cells in absence of CPT; DT40 Tdp1-/- hTDP1 cells, no CPT, ATP luminescence, 48 h; actives 15% (n = 420,000); AID 686978, 2013; Potency, µM (series often up to 46.2 µM), for inactives: top-dose activity change, negative = growth inhibition, hits mostly inhibitors; also: nearly all actives have a fitted effect of over 55% in size
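Camptothecin absent (DMSO only). Human TDP1-complemented DT40 knockout cells, 400 cells/well, 37 °C for minimum 48 hr; ATP measured via CellTiter-Glo, 30 min dark incubation, luminescence.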
VP16 counter – VP16 counterscreen qHTS for inhibitors of ROR gamma transcriptional activity | Drosophila S2 Gal4-VP16 UAS-luciferase, luminescence, 20 h | Potency, µM (highest dose often 53.6 µM), for the others: top-dose activity, negative = inhibition, usual class: inhibitors | actives 3.5% (n = 310,000) | AID 2546, 2010;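 also: Gal4-VP16 expression switched on by copper sulfate through the metallothionein promoter; nearly all actives have a fitted effect of over 50% in size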
DT40 TDP1 CPT – qHTS for Inhibitors of human tyrosyl-DNA phosphodiesterase 1 (TDP1): qHTS in cells in presence of CPT; actives 12% (n = 420,000); chicken DT40 Tdp1-/-;hTDP1 cells + 20 nM CPT, ATP luminescence, 48 h; Potency, µM (highest dose often 46.2 µM), inactives show at the top dose activity change, negative = growth inhibition, hits mostly inhibitors; AID 686979, 2013; also: nearly all actives have a fitted effect of over 55% in size
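Chicken DT40 Tdp1-/- cells complemented with human TDP1, 400 cells/well, exposed to compounds plus 20 nM camptothecin for at least 48 h at 37 C; viability read as ATP content by CellTiter-Glo luminescence.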
RORg inh – qHTS for inhibitors of ROR gamma transcriptional activity; actives 5.4% (n = 310,000); Drosophila S2 Gal4-RORgamma UAS-luciferase reporter, 20 h; Potency, µM (series often up to 53.6 µM), for inactives: at the highest dose activity change, negative = inhibition, most hits filed as inhibitors; Nuclear receptor ROR-gamma (Mus musculus), P51450; also: nearly all actives have a fitted effect of over 60% in size
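Stable Schneider cell line, Gal4 DNA-binding domain fused to ROR gamma, UAS-luciferase. Cmpd 1 hr RT → CuSO4 700 uM final → 20 hr RT → luciferase reagent 10 min → luminescence.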
TDP1 inh – qHTS Assay for Inhibitors of Tyrosyl-DNA Phosphodiesterase (TDP1). AID 485290, 2010. Potency, µM (titrated, usually from 130 µM), without a hit: at the top dose activity change, negative = inhibition, most hits filed as inhibitors. actives 0.28% (n = 350,000). Tyrosyl-DNA phosphodiesterase 1 (Homo sapiens), Q9NUW8. recombinant TDP1, AlphaScreen DNA substrate cleavage; also: nearly all actives have a fitted effect of over 40% in size
Target sequence (Q9NUW8 whole entry, looked up): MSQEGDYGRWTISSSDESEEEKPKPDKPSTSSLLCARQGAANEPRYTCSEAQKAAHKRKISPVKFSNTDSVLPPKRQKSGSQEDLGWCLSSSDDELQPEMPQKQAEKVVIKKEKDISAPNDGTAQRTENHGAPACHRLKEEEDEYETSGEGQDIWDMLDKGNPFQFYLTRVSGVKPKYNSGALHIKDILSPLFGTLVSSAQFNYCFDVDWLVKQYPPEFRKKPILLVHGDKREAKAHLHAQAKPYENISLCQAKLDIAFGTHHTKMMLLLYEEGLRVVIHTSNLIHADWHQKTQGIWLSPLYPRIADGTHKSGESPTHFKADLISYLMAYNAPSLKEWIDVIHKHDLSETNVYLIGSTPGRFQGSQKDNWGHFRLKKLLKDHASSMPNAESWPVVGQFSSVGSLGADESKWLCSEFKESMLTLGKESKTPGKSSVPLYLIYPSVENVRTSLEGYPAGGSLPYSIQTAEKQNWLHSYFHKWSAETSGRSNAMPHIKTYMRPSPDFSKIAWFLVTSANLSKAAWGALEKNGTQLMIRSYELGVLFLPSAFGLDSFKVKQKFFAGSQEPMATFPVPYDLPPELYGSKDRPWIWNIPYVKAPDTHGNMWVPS
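Recombinant human Tdp1 (E. coli-expressed, 1 nM final) preincubated with compounds 15 min at room temperature, then 5'-biotin/3'-phosphotyrosine-FITC DNA substrate (15 nM final) added for 5 min. AlphaScreen beads (10 ug/ml final) added 10 min; cleavage lowers signal.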
Numbers without * were called inactive; ? = inconclusive; · = no result given; [ ] = dose if it differs, or a comment. Calls follow the shape of the dose curve; as a rule, active = well fitted curve in the direction sought with a large enough effect; inconclusive = small, poorly fitted or top-dose-only effect, or another doubt; inactive = no such curve, though single readings can be large; an effect the other way counts as inactive or inconclusive. % is scaled to controls: 0 for no effect and ±100 for the full control effect; potency is read from the fitted curve at half-maximal effect.

SMILES	DT40 TDP1 no CPT	VP16 counter	DT40 TDP1 CPT	RORg inh	TDP1 inh
Cc1cc(C(=O)COC(=O)c2nccnc2N)c(C)n1C	-2%	?	0%	10µM*	0%
c1ccc(SCCN2CCN(c3ccccc3)CC2)cc1	-14%	2%	-16%	-2%	·
CCOC(=O)c1nc2cc3n(c(C)c-2c1C)C(C)C(CC)=C3C (stereo unspecified)	18µM*	·	21µM*	·	·
CN(Cc1nccs1)C(=O)CC1C(=O)NCCN1Cc1ccc(-c2ccccc2)cc1 (stereo unspecified)	-23%	-6%	-28%	-1%	3%
Cc1ccc(NC(=O)CN(C)C(=O)c2ccccn2)cc1	10%	·	6%	·	0%
Cc1c(C(=O)Nc2cccc(C(F)(F)F)c2)sc2nc3n(c(=O)c12)CCCC3	8.2µM*	·	10µM*	·	6%
Cc1nc(N2CCOCC2)c2c(C(=O)N3CCN(c4cccc(C(F)(F)F)c4)CC3)c(C)oc2n1	-17%	·	?	·	1%
CC(=O)c1cccc(-c2cnc3c(NC=O)cc(-c4ccccc4)cn23)c1	21µM*	·	?	·	·
COC1OC(O)C(NC(=O)C(F)(F)F)CC1O (stereo unspecified)	2%	·	-10%	·	·
COc1ccccc1-n1c(CNC(=O)c2cccs2)n[nH]c1=S	5%	4%	4%	-23%	-7%
NC(Cc1ccc(C(F)(F)F)cc1)c1csc(NC(=O)NCCc2ccccc2)n1 (stereo unspecified)	13µM*	·	12µM*	·	·
CC1CCN(C(=O)c2ccc(S(=O)(=O)N3CCCC3)cc2)CC1	17%	·	-24%	·	1%
CCOc1ccc(NC(=O)c2ccc3c(=O)n(-c4ccc(OC)cc4OC)c(=S)[nH]c3c2)cc1	·	16µM*	·	?	4%
COc1ccc(C(=O)Nc2nnc(CC(=O)N/N=C/c3ccc(O)cc3O)s2)cc1	·	-4%	·	-12%	·
Cc1cc(C)c(C#N)c(=N)o1	26µM*	-11%	21µM*	6%	0%
CC(=O)N1CCN(S(=O)(=O)c2cccc(C(=O)Nc3ccc(C)cn3)c2)CC1	?	-7%	-12%	?	3%[56.1 µM]
COc1ccc(O)c(-c2[nH]ncc2C(=O)c2ccccc2)c1	-27%	-7%	-28%	9%	6%
Cc1ccc(S(=O)(=O)Nc2ccccc2C(O)c2ccccc2)cc1 (stereo unspecified)	18µM*	-11%	?	0%	·
CCc1ccc2c(c1)C(=O)c1ccccc1C2=O	7%	6%	14%	4%	0%
CC(C)(C)OC(=O)C[C@@H]1C/C=C\C[C@@H](CC(=O)NCCO)C(=O)NC[C@@H](c2ccccc2)OC1=O	-7%	·	1%	·	-3%
CCc1ccccc1NC(=O)CSc1nc2n[nH]c(C)c2c(=N)n1-c1cccc(OC)c1	23µM*	-2%	16µM*	?	0%
O=C(c1ccc(-n2cncn2)c([N+](=O)[O-])c1)N1CCN(S(=O)(=O)c2ccccc2Br)CC1	?	·	?	·	0%
Cc1cc(C)nc(NS(=O)(=O)c2ccc(NC(=O)c3cc(=O)c4ccccc4o3)cc2)n1	20%	7%	2%	11%	7%
O=C(Nc1cc(=O)[nH]c(=O)[nH]1)c1cc(Cl)ccc1Cl	4.1µM*	-5%	3.3µM*	-1%	1%
O=C(NC1CC(=O)N(c2cccc(F)c2)C1)c1ccc(S(=O)(=O)N2CCOCC2)cc1 (stereo unspecified)	?	·	-3%	·	-3%
SMILES	DT40 TDP1 no CPT	VP16 counter	DT40 TDP1 CPT	RORg inh	TDP1 inh
COc1ccc(-c2cccc(NS(=O)(=O)c3cc(C)c(Cl)cc3C)c2)nn1	23µM*	·	13µM*	·	4%
C=C1CC2C3CC[C@@]4(OCOC45COCO5)[C@@]3(C)C(O)CC2[C@@]2(C)CCC(=O)C=C12 (stereo partly specified)	18µM*	-11%	?	7%	4%
COc1ccc(/C=C/C(=O)OCc2nc3ccccc3c(=O)[nH]2)c(OC)c1	-29%	1%	-9%	-1%	5%
COCCCNC(=O)C[C@H]1C[C@H](C(=O)N2CCOCC2)[C@@]2(CCC3CCCC3)c3[nH]c4ccc(Cl)cc4c3CCN2C1=O	?	·	21µM*	·	0%[56.1 µM]
CCOC(=O)c1c(C)oc2nc(C)nc(NCCc3ccc(S(N)(=O)=O)cc3)c12	15µM*	·	23µM*	·	6%
CCOC(=O)C1=CCC(c2ccc(CC)cc2)N(S(=O)(=O)c2ccc(C)cc2)C1 (stereo unspecified)	9.2µM*	·	23µM*	·	·
COc1ccc2c(c1)c(C(=O)N/N=C/c1ccccc1Cl)c(C)n2C	8.2µM*	14%	21µM*	-34%	·
O=C(Nc1ccc(Cl)c(C(F)(F)F)c1)NC1CC2CCCC(C1)N2C1CC1 (stereo unspecified)	11µM*	·	11µM*	·	·
COc1ccc(Cn2c(C3CC3)nc3ccc(NC(=O)c4cccnc4)cc3c2=O)cc1	10µM*	2%	7.3µM*	19%	·
CC1CCC/C(=N\NS(=O)(=O)c2ccccc2)C1 (stereo unspecified)	15%	0%	-5%	-10%	5%
C[C@@H]1CCc2cc(F)cc3c(=O)c(C(=O)O)cn1c23	·	-6%[17 µM]	·	0%[16.9 µM]	12%[21 µM]
COc1cc(/C=N/n2c(C)n[nH]c2=S)ccc1OCc1ccc(F)cc1	18µM*	13%	?	4µM*	-1%
O=C(NCc1ccc(N2CCCC2=O)cc1)Nc1cccc2ccccc12	-13%	-2%	7%	-1%	1%
CC(C)c1ccc(NC(=O)COc2ccc(C3SCCS3)cc2)cc1	23µM*	6%	?	0%	0%
COCCN(CC(=O)NCC1CCCO1)C(=O)CCC(=O)Nc1ccccn1 (stereo unspecified)	23µM*	1%	13µM*	0%	4%
